Counter-ions that a name gives are not always drawn.
Assays:
Details in all cases: 20 µM
[1] = test system: Salmonella enterica typhimurium; experiment: growth AUC normalised to DMSO control (fraction of control); higher = less growth inhibition, active = hit call of the paper
Outline: (§1)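 After two anaerobic passages, pathogens were added at a starting OD578 of 0.01 to pre-reduced mGAM plates holding compound at 20 μM with 1% DMSO; hemin and NAD were supplemented for Haemophilus parainfluenzae. Sealed with breathable membranes, plates were read at OD578 hourly for 24 h, in three biological replicates. The trapezoidal rule, applied up to the exponential-to-stationary transition, gave the growth-curve AUC, which was normalised to DMSO controls on the same plate.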

Shigella flexneri = experiment: as above
Outline: as §1

Vibrio cholerae = experiment: as above
Outline: as §1

[2] = test system: Yersinia pseudotuberculosis; experiment: as above
Outline: as §1

P. vulgatus WT = experiment: growth AUC normalised to DMSO control (median) (fraction of control); higher = less growth inhibition, active = hit call of the paper
Outline: (§2)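 Anaerobic growth was tracked hourly at OD578 for 24 h in 96-well plates of mGAM seeded at OD578 0.01 with each approved-drug library compound at 20 μM and 1% DMSO. Strains had first been passaged twice overnight without oxygen. Three biological replicates were run. The reported median is the area under the curve, calculated by the trapezoidal rule on curves truncated at entry into stationary phase and normalised to vehicle wells on the same plate.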

[3] = test system: S. enterica typhimurium WT; experiment: as above
Outline: as §2

[4] = test system: S. enterica typhimurium tolC KO; experiment: as above
Outline: as §2

P. vulgatus RND KO = experiment: as above
Outline: as §2

Measured: growth AUC normalised to DMSO control
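Wherever growth AUC normalised to DMSO control (median) is given: active when median AUC fell below 0.1.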

Cc1onc(-c2c(F)cccc2Cl)c1C(=O)N[C@@H]1C(=O)N2[C@@H]1SC(C)(C)[C@@H]2C(=O)O [Flucloxacillin sodium]
inactive: [1] 0.993 | Shigella flexneri 1.01 | Vibrio cholerae 0.999 | [2] 0.989 | P. vulgatus WT 0.132 | [3] 1.02
active: [4] 0.0123

Cn1c(=O)c2nc[nH]c2n(C)c1=O [Theophylline monohydrate]
inactive: Shigella flexneri 1.05 | Vibrio cholerae 1.07 | [2] 1.02 | P. vulgatus RND KO 1.02 | P. vulgatus WT 1.01 | [3] 1.01 | [4] 1

CCN(CC)C(=S)SSC(=S)N(CC)CC [Disulfiram]
inactive: Shigella flexneri 0.968 | Vibrio cholerae 0.989 | [2] 0.97 | P. vulgatus RND KO 0.896 | P. vulgatus WT 1.07 | [3] 0.995 | [4] 1

CC#C[C@]1(O)CC[C@H]2[C@@H]3CCC4=CC(=O)CCC4=C3[C@@H](c3ccc(N(C)C)cc3)C[C@@]21C [Mifepristone]
inactive: [1] 1.01 | Shigella flexneri 0.988 | Vibrio cholerae 0.994 | [2] 1.01 | P. vulgatus RND KO 0.93 | P. vulgatus WT 0.954 | [3] 0.999 | [4] 0.92

Cc1onc(-c2ccccc2)c1C(=O)N[C@@H]1C(=O)N2[C@@H]1SC(C)(C)[C@@H]2C(=O)O [Oxacillin sodium]
active: [2] 0.908 | [4] 0.0924
inactive: [1] 0.975 | Shigella flexneri 1.03 | Vibrio cholerae 0.961 | P. vulgatus WT 0.151 | [3] 0.994

NNc1nncc2ccccc12 [Hydralazine hydrochloride]
inactive: Shigella flexneri 1.04 | Vibrio cholerae 1.06 | [2] 1.03 | P. vulgatus RND KO 1.01 | P. vulgatus WT 1.04 | [3] 0.996 | [4] 0.992

COC1=CC(=O)C[C@@H](C)[C@]12Oc1c(Cl)c(OC)cc(OC)c1C2=O [Griseofulvin]
inactive: Shigella flexneri 0.998 | Vibrio cholerae 0.99 | [2] 1.03 | P. vulgatus RND KO 0.99 | P. vulgatus WT 0.976 | [3] 1 | [4] 0.996

c1ccc2c(CC3=NCCN3)cccc2c1 [Naphazoline hydrochloride]
inactive: [1] 0.994 | Shigella flexneri 1.01 | Vibrio cholerae 1.01 | [2] 1 | P. vulgatus RND KO 0.958 | P. vulgatus WT 0.943 | [3] 0.992 | [4] 0.999

NC(=O)c1cc[n+](CC2=C(C(=O)[O-])N3C(=O)[C@@H](NC(=O)[C@@H](c4ccccc4)S(=O)(=O)O)[C@H]3SC2)cc1 [Cefsulodin sodium salt]
active: [2] 0.865
inactive: [1] 0.944 | Shigella flexneri 0.999 | Vibrio cholerae 0.976 | P. vulgatus WT 0.983 | [3] 1 | [4] 0.978

CCn1cc(C(=O)O)c(=O)c2cnc(N3CCNCC3)nc21 [Pipemidic acid]
inactive: P. vulgatus RND KO 1.02 | P. vulgatus WT 0.996 | [3] 0.107
active: Shigella flexneri 0.113 | Vibrio cholerae 0.0338 | [2] 0.0731 | [4] 0.04

O=C1C(=O)c2ccccc2C(O)=C1C1CCC(c2ccc(Cl)cc2)CC1 (configuration not stated) [Atovaquone]
inactive: Shigella flexneri 0.976 | [2] 0.993 | P. vulgatus RND KO 1.02 | P. vulgatus WT 1.02 | [3] 0.992 | [4] 1.01

O=c1[nH]cnc2c1ncn2[C@H]1CC[C@@H](CO)O1 [Didanosine]
inactive: Shigella flexneri 1.01 | Vibrio cholerae 1.04 | P. vulgatus RND KO 1 | P. vulgatus WT 0.973 | [3] 0.992 | [4] 0.949
active: [2] 0.73

O=C(O)c1cccnc1 [Niacin]
inactive: Shigella flexneri 1.02 | Vibrio cholerae 1.06 | [2] 0.993 | P. vulgatus RND KO 1.05 | P. vulgatus WT 1.09 | [3] 1.02 | [4] 0.985

CC(=O)Oc1ccc(C(c2ccc(OC(C)=O)cc2)c2ccccn2)cc1 [Bisacodyl]
inactive: Shigella flexneri 1.01 | Vibrio cholerae 0.991 | [2] 1.01 | P. vulgatus RND KO 1.02 | P. vulgatus WT 1.04 | [3] 1.01 | [4] 1.01

COc1cc([C@@H]2c3cc4c(cc3[C@@H](O[C@@H]3O[C@@H]5CO[C@@H](C)O[C@H]5[C@H](O)[C@H]3O)[C@H]3COC(=O)[C@H]23)OCO4)cc(OC)c1O [Etoposide]
inactive: Shigella flexneri 1.03 | Vibrio cholerae 1.02 | [2] 0.99 | P. vulgatus WT 1.09 | [3] 1
active: [4] 0.0378

CCCCC1=NC2(CCCC2)C(=O)N1Cc1ccc(-c2ccccc2-c2nnn[nH]2)cc1 [Irbesartan]
inactive: P. vulgatus RND KO 0.985 | P. vulgatus WT 1 | [3] 1.01 | [4] 0.987

Cc1cc(/C=C/c2ccc3cc(N(C)C)ccc3[n+]2C)c(C)n1-c1ccccc1 [Pyrvinium pamoate]
inactive: Vibrio cholerae 0.865 | P. vulgatus RND KO 1.01 | P. vulgatus WT 1.08 | [3] 1.02 | [4] 0.61

O=C(CCCl)NCc1ccccc1 [Beclamide]
inactive: P. vulgatus RND KO 0.972 | P. vulgatus WT 0.966 | [3] 1.01 | [4] 0.974

Cn1c(=O)c2[nH]cnc2n(C)c1=O [Aminophylline]
inactive: Shigella flexneri 1.03 | Vibrio cholerae 1.03 | [2] 0.979 | P. vulgatus RND KO 1.03 | P. vulgatus WT 1.05 | [3] 0.993 | [4] 1.01

N=c1ccn2c(n1)O[C@H]1[C@H](O)[C@@H](CO)O[C@H]12 [Ancitabine hydrochloride]
inactive: P. vulgatus RND KO 0.971 | P. vulgatus WT 0.978 | [3] 1.01 | [4] 0.991

CN1C(C(=O)Nc2ccccn2)=C(O)c2sccc2S1(=O)=O [Tenoxicam]
active: Vibrio cholerae 0.791
inactive: Shigella flexneri 0.94 | [2] 0.993 | P. vulgatus RND KO 0.97 | P. vulgatus WT 0.969 | [3] 1 | [4] 0.956

O=c1[nH]cnc2c1ncn2[C@@H]1O[C@H](CO)[C@@H](O)[C@H]1O [Inosine]
inactive: P. vulgatus RND KO 1.01 | P. vulgatus WT 1.04 | [3] 0.991 | [4] 1.01

CCN1CCN(c2cc3c(cc2F)c(=O)c(C(=O)O)cn3C2CC2)CC1 [Enrofloxacin]
active: P. vulgatus RND KO 0.0121 | P. vulgatus WT 0.0049 | [3] 0.00541 | [4] 0.00221

CC(C)OC(=O)C(C)(C)Oc1ccc(C(=O)c2ccc(Cl)cc2)cc1 [Fenofibrate]
inactive: Shigella flexneri 0.971 | Vibrio cholerae 1 | [2] 0.992 | P. vulgatus RND KO 0.996 | P. vulgatus WT 1.01 | [3] 1 | [4] 0.94

C[C@]12CC[C@@H]3c4ccc(O)cc4CC[C@H]3[C@@H]1C[C@@H](O)[C@@H]2O [Estriol]
inactive: Vibrio cholerae 1.02 | [2] 1.01 | P. vulgatus RND KO 0.979 | P. vulgatus WT 0.978 | [3] 1 | [4] 0.993

— the supplement of paper PMC12350171
